SARS PLP yeast: SARS-CoV PLP inhibition in yeast; S. cerevisiae expressing SARS-CoV PLpro, growth rescue; AID 485353; 330,000 tested, 0.19% active; Potency, µM (highest dose often 32.9 µM), without a hit: at the top dose activity, positive = growth rescue, hits mostly activators; calls by dose curve; further: 0% is about no effect; nearly all actives have a fitted effect of over 55% in size
Sm TGR block: blocks Schistosoma mansoni thioredoxin glutathione reductase. purified TGR, DTNB reduction, TNB absorbance 405 nm. Potency, µM (series often up to 114 µM), for the others: top-dose activity change, negative = inhibition, most hits filed as inhibitors. 360,000 tested, 3% active. AID 485364; further: on the % scale 0 is the no-effect control and ±100 the full control effect; nearly all actives have a fitted effect of over 60% in size
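TGR 20 nM + NADPH 100 uM (dispensed conc.), cpd preinc 15 min RT; start with NADPH (500 uM addition) then DTNB (15 mM addition). Kinetic TNB absorbance, 405 nm filter. Four-parameter Hill fit across titration.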
Pf growth 48h: P. falciparum growth inhibition at 48 hours (one generation); P. falciparum luciferase growth in erythrocytes, 48 h; Potency, µM (top dose mostly 28.7 µM), for inactives: at the top dose activity change, negative = inhibition, hits mostly inhibitors; 310,000 tested, 5.9% active; further: on the % scale 0 is the no-effect control and ±100 the full control effect
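Here the parasites carry a stable luciferase gene and grow inside erythrocytes in Albumax-based RPMI medium with compound for one erythrocytic cycle. Activity is scored as loss of luminescent signal.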
AmpC no deterg: AmpC beta-lactamase inhibition without detergent; 330,000 tested, 0.52% active; P00811; AmpC nitrocefin hydrolysis, absorbance 480 nm, 0.0001% Triton; Potency, µM (series often up to 57.1 µM), for inactives: top-dose activity change, negative = inhibition, most hits filed as inhibitors; AID 485341;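 further: plate controls were no compound for no effect and no enzyme for full effect; nearly all actives have a fitted effect of over 20% in size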
Target sequence (P00811 whole entry, looked up): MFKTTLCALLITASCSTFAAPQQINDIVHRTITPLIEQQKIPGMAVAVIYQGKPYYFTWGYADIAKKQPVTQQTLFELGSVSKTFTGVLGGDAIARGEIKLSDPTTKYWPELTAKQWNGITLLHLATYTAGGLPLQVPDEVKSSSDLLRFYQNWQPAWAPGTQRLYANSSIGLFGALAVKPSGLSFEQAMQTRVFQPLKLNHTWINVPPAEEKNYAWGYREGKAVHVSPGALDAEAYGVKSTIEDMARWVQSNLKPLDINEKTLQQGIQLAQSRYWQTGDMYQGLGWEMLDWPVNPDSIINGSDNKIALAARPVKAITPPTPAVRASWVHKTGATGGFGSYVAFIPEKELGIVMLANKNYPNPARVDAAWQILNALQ
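20 mM phosphate pH 7.0 + 0.01% (detergent screen) or 0.0001% Triton X-100; 5.3 nM AmpC reagent; cpd preinc 15 min RT; nitrocefin (800 uM stock) to start; A480 q20 s × 4 min; Activity was normalised to no-enzyme and no-compound control wells.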
Pf growth 96h: P. falciparum growth inhibition at 96 hours; Potency, µM (series often up to 28.7 µM), for inactives: at the top dose activity change, negative = inhibition, most hits filed as inhibitors; P. falciparum luciferase reporter growth, 96 h; 320,000 tested, 6.9% active; further: on the % scale 0 is the no-effect control and ±100 the full control effect
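Two-generation exposure (96 h) targets delayed-death phenotype. Reporter parasites carrying integrated firefly luciferase, in red cells at 2% hematocrit and 0.05% parasitemia final, kept at 37 C, 5% CO2; luminescence loss indicates inhibition.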
AmpC detergent: AmpC beta-lactamase inhibition with detergent present; AmpC hydrolysis of nitrocefin, absorbance 480 nm, 0.01% Triton; P00811; Potency, µM (top dose mostly 114 µM), for inactives: at the highest dose activity change, negative = inhibition, usual class: inhibitors; AID 485294; 370,000 tested, 0.041% active;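 further: 0% = no-compound wells and -100% = no-enzyme wells; nearly all actives have a fitted effect of over 25% in size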
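AmpC (5.3 nM in the dispensed reagent) in 20 mM phosphate pH 7.0 with 0.01% (detergent screen) or 0.0001% Triton X-100 was preincubated with compounds for 15 min at room temperature. Nitrocefin was then added from an 800 uM solution, and hydrolysis was followed at 480 nm.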
* hit, by the source's call; ? = inconclusive; · = no result given. A selection: hits, their analogues and other compounds. The true share with any hit is near 12%. Unless noted, the call rests on the fitted dose curve; in most records, active means well fitted curve in the direction sought with a large enough effect; inconclusive means small, poorly fitted or top-dose-only effect, or another doubt; inactive means no such curve, though single readings can be large; an effect the other way counts as inactive or inconclusive. Potency means the concentration at half of the fitted maximal effect.

SMILES	SARS PLP yeast	Sm TGR block	Pf growth 48h	AmpC no deterg	Pf growth 96h	AmpC detergent
COc1ccc(C(=O)/C=C2/Sc3cc4c(cc3N2C)OCO4)cc1	4%	7%	28%	-27%	2.1µM*	2%
CCCc1ccc(C2Sc3ccccc3NC3=C2C(=O)c2ccccc23)cc1 (stereo not drawn)	·	0%	·	·	·	19%
C[C@@H]1CC[C@H]2[C@@H](C)C(=O)O[C@@H]3O[C@@]4(C)CC[C@@H]1[C@]32OO4	-14%	1%	0.0033µM*	23%	0.0033µM*	-13%
O=C(O)c1ccccc1SC1CC(=O)N(c2ccccc2)C1=O (stereo not drawn)	-80%	14µM*	-4%	-18%	2.1µM*	-11%
O=C1/C(=C/c2cccnc2)SC(=S)N1Nc1ccccc1	-5%	2µM*	?	-10%	?	10%
O=[N+]([O-])c1cc(Cl)c(O)c2ncccc12	-25%	11µM*	-6%	-27%	10%	9%
CCn1c(=O)c(=O)n(CC)c2cc(N3CCCCC3)c(NC(=O)c3ccc(OC)c(OC)c3)cc21	·	7%	·	·	·	25%
O=C(COc1ccccc1)N/N=C/c1sc(=O)n(Cc2cccc(C(=O)O)c2)c1Cl	7%	35µM*	?	-33%	?	0%
COc1ccccc1C1(CC(=O)Nc2nccs2)CCOC(C(C)C)C1 (stereo not drawn)	-7%	17%	?	4%	13µM*	-15%
CCOC(=O)c1c(NC(=O)c2c(N)n(CCCOC)c3nc4ccccc4nc23)sc2c1CCCC2	-8%	5%	?	-20%	?	0%
CC(C)OCCCNC(=O)c1c(N)n(CC2CCCO2)c2nc3ccccc3nc12 (stereo not drawn)	-3%	-31%	3.3µM*	217%	?	0%
N#Cc1ccc(N2CCCNCC2)nc1	-2%	28µM*	3%	-1%	-1%	-5%
Oc1cc(-n2cccn2)c(O)cc1-n1cccn1	-6%	3.5µM*	8%	-25%	-1%	-7%
CCCN(CC(=O)Nc1ccccc1C)C(=O)C1CCN(S(=O)(=O)c2ccccc2C(F)(F)F)CC1	-7%	-1%	9.3µM*	103%	?	-5%
OC[C@@H](O)[C@H]1O[C@@H]2OC(C(Cl)(Cl)Cl)O[C@H]2[C@H]1O (stereo partly drawn)	·	·	7%	·	-5%	·
COc1ccc2c(c1)c1c(c(=O)n(-c3cccc(Cl)c3)c(=O)n1CC(=O)NCC1CCCO1)n2C (stereo not drawn)	·	3%	·	·	·	24%
COC(=O)C1=C(c2cccc(Cl)c2)C[C@@H]2CC[C@H]1N2C(=O)NCC1CC1	-2%	-8%	?	19%	-12%	-1%
CC(C)CN(CCC(=O)O)CC(C)C	-3%	-23%	9%	-5%	·	1%
CC/C(=N\NC(=O)c1nnn(-c2nonc2N)c1-c1ccc2c(c1)OCO2)c1ccccc1	9%	-1%	?	-28%	?	?
Cc1nc2cc([N+](=O)[O-])ccc2c(=O)n1-c1ccc(Br)cc1	4%	?	13%	-7%	13µM*	0%
CC(C)[C@H](NC(=O)c1ccco1)C(=O)Nc1ccc(OC(F)F)cc1	-1%	-1%	-22%	-19%	-1%	-9%
Cc1ccccc1NC(=S)Nc1ccc2[nH]c(=O)[nH]c2c1	1%	-33%	-6%	-10%	26%	0%
Cc1nnc(SCC(=O)N2CC(=O)Nc3ccccc32)n1Cc1ccccc1	4%	-2%	?	-14%	-3%	3%
COC(=O)C1=C(C)OC(N)=C(C#N)C1c1cccnc1 (stereo not drawn)	2%	?	-14%	-2%	·	-2%
